# Results reported in PubChem BioAssay.
# Values joined by “and” are separate entries in the source; they are usually repeats but may differ in a detail not shown here. Equal values may be shown once. A structure can be active in one record and inactive in another. Active and inactive are the calls of the source.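 Rule for the calls, unless noted: active = thallium flux through the channel raised or lowered by more than 3 SD from vehicle-only wells, actives on both sides; inactive = the rest.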
# Experiments:
# [1] = liver-stage malaria parasite growth inhibition, primary screen, cell-based, HepG2, luciferase luminescence, HepG2 viability (AID 624349; in the data active = parasite load remaining mostly below about 12%, no sharp cut-off; inactive = mostly above about 10%;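 note: 100% = mean of DMSO negative control wells on the same plate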); conditions: P. berghei liver stage in HepG2, luciferase luminescence, concentration not given here; parasite load remaining: stronger effect = lower value; viability: measured here: HepG2 viability without parasites
# [2] = Cy5 fluorescence interference with SSB-bound oligo, artefact control for HCV NS3 helicase inhibitor project, biochemical, NIH Clinical Collection, E. coli SSB (AID 743268; call rule not given here)
# [3] = system: Hepatitis C virus NS3 helicase; test: HCV NS3 helicase inhibitors, primary screen, biochemical, fluorescence polarization, NIH Clinical Collection (AID 743270; call rule not given here); conditions: NS3 helicase binding to Cy5-dT15 DNA, stronger effect = higher value, concentration not given here
# [4] = target: Single-stranded DNA-binding protein (Escherichia coli (strain K12)) (UniProt P0AGE0); test: E. coli SSB displacement from DNA, counter-screen for HCV NS3 helicase inhibitor project, biochemical, fluorescence polarization, NIH Clinical Collection (AID 743271; in the data active = inhibition above about 28%); conditions: stronger effect = higher value, concentration not given here
# [5] = fluorescence interference in NS3h assay format, artefact control for HCV NS3 helicase inhibitor project, biochemical, NIH Clinical Collection (AID 743272; call rule not given here;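 note: HCV NS3 helicase with a Cy5 labelled single stranded DNA probe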); conditions: fluorescence interference counterscreen, stronger effect = lower value
# [6] = modulation of C. elegans fzo-1 (AID 1259413; call rule not given here;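 note: fzo-1 mutant C. elegans worms in liquid wells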); conditions: C. elegans fzo-1 modulator screen, mean read-out; stronger effect = higher value
# [7] = survival rescue of mitochondrial mutant cells in low glucose, primary screen, MELAS cybrids, Rieske KO mouse fibroblasts, CellTiter-Glo (AID 1508586;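 active = mean z-score across replicates of 1.96 or higher in either the MELAS or the Rieske mutant cell line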;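 note: z relative to plate mean and SD of compound and empty wells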)
# [8] = viability rescue of complex I mutant cybrids, primary screen, cell-based, galactose medium, ATP luminescence (AID 1645843;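 active = z-score of at least 1.8 in each of two replicates, scored against plate mean and spread of sample wells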;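 note: positive z means more ATP and so rescue of galactose-driven cybrid death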); conditions: complex I mutant cybrid cells, 72 h, stronger effect = higher value
# F380Y = test: modulators of BK channel variants, profiling panel, selectivity assay, cell-based, U2OS BacMam, thallium flux, beta subunits (AID 1259406); conditions: at 30 µM;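 note: initial slope of Thallos dye fluorescence rise after thallium is added; log ratio against the mean of 0.3% DMSO vehicle wells on the same plate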
# F380Y/beta1 = test: as above; conditions: at 30 µM
# F380Y/beta2Delta = test: as above; conditions: at 30 µM
# F380Y/beta4 = test: as above; conditions: at 30 µM
# [9] = target: Calcium-activated potassium channel subunit alpha-1 (Homo sapiens) + Leucine-rich repeat-containing protein 26 (Homo sapiens) (UniProt Q12791+Q2I0M4); test: as above; conditions: F380Y/Slo1WT/gamma1, at 30 µM
# R275C = test: as above; conditions: at 30 µM
# R275C/beta1 = test: as above; conditions: at 30 µM
# R275C/beta2Delta = test: as above; conditions: at 30 µM
# R275C/beta4 = test: as above; conditions: at 30 µM
# R275C/Slo1WT/beta2 = test: as above; conditions: at 30 µM
# [10] = sensitizers of A549 cells to miR-34 induction, primary screen, imaging, A549 dox-inducible miR-34, nuclei and caspase counts (AID 1347080;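 active = compounds whose cell count with miR-34 switched on is under 0.7 times the count with it off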); conditions: A549 miR-34 inducible, Hoechst nuclei count, 48 h
# [11] = MELAS cybrid survival, CellTiter-Glo 48 h, stronger effect = higher value
# [12] = Rieske KO mouse fibroblast survival, CellTiter-Glo 72 h
# [13] = stronger effect = lower value, cell number ratio, induced over uninduced
# [14] = measured here: relative caspase fold change +Dox/-Dox
# [15] = measured here: total cells with miR-34 induction, stronger effect = lower value
# [16] = measured here: total cells without miR-34 induction
# Calcium-activated potassium channel subunit alpha-1 (Homo sapiens) + Leucine-rich repeat-containing protein 26 (Homo sapiens), sequence (Q2I0M4 whole entry, looked up, one chain of several): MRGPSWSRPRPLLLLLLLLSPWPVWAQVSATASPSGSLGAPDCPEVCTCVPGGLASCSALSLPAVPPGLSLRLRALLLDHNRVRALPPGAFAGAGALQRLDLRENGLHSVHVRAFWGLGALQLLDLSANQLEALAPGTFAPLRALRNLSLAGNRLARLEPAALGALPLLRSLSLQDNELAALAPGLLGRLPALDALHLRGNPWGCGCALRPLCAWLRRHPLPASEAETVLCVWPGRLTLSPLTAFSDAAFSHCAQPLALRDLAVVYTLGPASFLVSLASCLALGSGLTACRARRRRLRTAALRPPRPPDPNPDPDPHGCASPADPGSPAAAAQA
smiles,measurement,setting,value
CCOC(=O)c1ccc(OC(=O)CCCCCN=C(N)N)cc1,parasite load remaining,[1],117% (inactive) and 36.3% (inactive)
same,viability,[1],77.4% and 88.1%
same,fluorescence ratio,[2],1.04 (inactive)
same,inhibition,[3],0.4% (inactive)
same,inhibition,[4],-1.64% (inactive)
same,fluorescence ratio,[5],0.95 (inactive)
same,mean signal,[6],243 (inactive)
same,z-score,[7]; [11],-0.35 (inactive) and 0.272 (inactive)
same,z-score,[7]; [12],0.185 and -0.0147
same,z-score,[8],0.415 (inactive) and -0.085 (inactive)
same,log fold change Tl+ flux,F380Y,-0.0684 (inactive)
same,log fold change Tl+ flux,F380Y/beta1,-0.00638 (inactive)
same,log fold change Tl+ flux,F380Y/beta2Delta,-0.0274 (inactive)
same,log fold change Tl+ flux,F380Y/beta4,-0.0274 (inactive)
same,log fold change Tl+ flux,[9],0.00659 (inactive)
same,log fold change Tl+ flux,R275C,-0.063 (inactive)
same,log fold change Tl+ flux,R275C/beta1,-0.0293 (inactive)
same,log fold change Tl+ flux,R275C/beta2Delta,-0.0476 (inactive)
same,log fold change Tl+ flux,R275C/beta4,-0.00905 (inactive)
same,log fold change Tl+ flux,R275C/Slo1WT/beta2,-0.0477 (inactive)
CCOC(=O)c1c[nH]n2c(=O)c3c(nc12)CCC3,log fold change Tl+ flux,F380Y,0.0447 (inactive)
same,log fold change Tl+ flux,F380Y/beta1,0.0491 (inactive)
same,log fold change Tl+ flux,F380Y/beta2Delta,0.00798 (inactive)
same,log fold change Tl+ flux,F380Y/beta4,-0.00836 (inactive)
same,log fold change Tl+ flux,[9],-0.00512 (inactive)
same,log fold change Tl+ flux,R275C,-0.0014 (inactive)
same,log fold change Tl+ flux,R275C/beta1,0.00358 (inactive)
same,log fold change Tl+ flux,R275C/beta2Delta,0.00309 (inactive)
same,log fold change Tl+ flux,R275C/beta4,0.0387 (inactive)
same,log fold change Tl+ flux,R275C/Slo1WT/beta2,-0.0235 (inactive)
O=c1[nH]c(=O)n(C2CCCO2)cc1F (centres undefined),parasite load remaining,[1],107% (inactive) and 21.2% (inactive)
same,viability,[1],73.5% and 76.5%
same,fluorescence ratio,[2],1.08 (inactive)
same,inhibition,[3],6.73% (inactive)
same,inhibition,[4],5.29% (inactive)
same,fluorescence ratio,[5],1.04 (inactive)
same,mean signal,[6],283 (inactive)
same,fold change,[10]; [13],0.803 (inactive) and 0.835 (inactive) and 0.463 (active)
same,fold change,[10]; [14],1.28 and 1.27 and 3.72
same,cell count,[10]; [15],7370 and 6840 and 4080
same,cell count,[10]; [16],9180 and 8190 and 8820
same,z-score,[7]; [11],-0.322 (inactive) and 0.511 (inactive) and 0.255 (inactive)
same,z-score,[7]; [12],-0.199 and -0.575 and -0.0895
same,z-score,[8],1.17 (inactive) and 0.3 (inactive)
same,log fold change Tl+ flux,F380Y,-0.0407 (inactive)
same,log fold change Tl+ flux,F380Y/beta1,0.033 (inactive)
same,log fold change Tl+ flux,F380Y/beta2Delta,-0.0133 (inactive)
same,log fold change Tl+ flux,F380Y/beta4,-0.0214 (inactive)
same,log fold change Tl+ flux,[9],0.0446 (inactive)
same,log fold change Tl+ flux,R275C,-0.0615 (inactive)
same,log fold change Tl+ flux,R275C/beta1,-0.0291 (inactive)
same,log fold change Tl+ flux,R275C/beta2Delta,-0.0162 (inactive)
same,log fold change Tl+ flux,R275C/beta4,-0.0234 (inactive)
same,log fold change Tl+ flux,R275C/Slo1WT/beta2,0.00334 (inactive)
CN(C)CCc1c[nH]c2ccc(Cn3cncn3)cc12,parasite load remaining,[1],45% (inactive) and 103% (inactive)
same,viability,[1],99.5% and 78.1%
same,fluorescence ratio,[2],1.13 (inactive)
same,inhibition,[3],0.4% (inactive)
same,inhibition,[4],5.29% (inactive)
same,fluorescence ratio,[5],0.91 (inactive)
same,mean signal,[6],236 (inactive)
same,fold change,[10]; [13],0.991 (inactive) and 0.886 (inactive) and 0.916 (inactive)
same,fold change,[10]; [14],1.31 and 0.982 and 5.76
same,cell count,[10]; [15],7610 and 7730 and 12300
same,cell count,[10]; [16],7680 and 8720 and 13400
same,z-score,[7]; [11],-0.276 (inactive) and 0.545 (inactive)
same,z-score,[7]; [12],0.697 and -0.263
same,z-score,[8],0.12 (inactive)
same,log fold change Tl+ flux,F380Y,-0.0521 (inactive)
same,log fold change Tl+ flux,F380Y/beta1,-0.0483 (inactive)
same,log fold change Tl+ flux,F380Y/beta2Delta,0 (inactive)
same,log fold change Tl+ flux,F380Y/beta4,0.0107 (inactive)
same,log fold change Tl+ flux,[9],0.0357 (inactive)
same,log fold change Tl+ flux,R275C,-0.121 (active)
same,log fold change Tl+ flux,R275C/beta1,-0.00809 (inactive)
same,log fold change Tl+ flux,R275C/beta2Delta,-0.0421 (inactive)
same,log fold change Tl+ flux,R275C/beta4,0.00222 (inactive)
same,log fold change Tl+ flux,R275C/Slo1WT/beta2,0.0127 (inactive)
CCCCN1CCCC1CNC(=O)c1cc(C#N)c2ccccc2c1OC (centres undefined),parasite load remaining,[1],35.8% (inactive)
same,viability,[1],66.3%
same,fluorescence ratio,[2],0.93 (inactive)
same,inhibition,[3],-0.22% (inactive)
same,inhibition,[4],2.76% (inactive)
same,fluorescence ratio,[5],0.91 (inactive)
same,mean signal,[6],308 (inactive)
same,fold change,[10]; [13],0.818 (inactive) and 0.935 (inactive)
same,fold change,[10]; [14],0.846 and 1.44
same,cell count,[10]; [15],8480 and 8490
same,cell count,[10]; [16],10400 and 9080
same,z-score,[8],-0.605 (inactive) and -0.3 (inactive)
same,log fold change Tl+ flux,F380Y,-0.12 (active)
same,log fold change Tl+ flux,F380Y/beta1,-0.109 (active)
same,log fold change Tl+ flux,F380Y/beta2Delta,-0.243 (active)
same,log fold change Tl+ flux,F380Y/beta4,-0.221 (active)
same,log fold change Tl+ flux,[9],-0.0355 (inactive)
same,log fold change Tl+ flux,R275C,-0.0841 (inactive)
same,log fold change Tl+ flux,R275C/beta1,-0.0222 (inactive)
same,log fold change Tl+ flux,R275C/beta2Delta,-0.085 (inactive)
same,log fold change Tl+ flux,R275C/beta4,-0.0283 (inactive)
same,log fold change Tl+ flux,R275C/Slo1WT/beta2,-0.00509 (inactive)
CCSc1ccc(-c2noc(C(C)(C)C)n2)cn1,log fold change Tl+ flux,F380Y,0.0439 (inactive)
same,log fold change Tl+ flux,F380Y/beta1,0.0323 (inactive)
same,log fold change Tl+ flux,F380Y/beta2Delta,-0.00176 (inactive)
same,log fold change Tl+ flux,F380Y/beta4,0.0153 (inactive)
same,log fold change Tl+ flux,[9],-0.00182 (inactive)
same,log fold change Tl+ flux,R275C,0.0189 (inactive)
same,log fold change Tl+ flux,R275C/beta1,0.0241 (inactive)
same,log fold change Tl+ flux,R275C/beta2Delta,-0.0201 (inactive)
same,log fold change Tl+ flux,R275C/beta4,0.031 (inactive)
same,log fold change Tl+ flux,R275C/Slo1WT/beta2,-0.00966 (inactive)
C[C@@H](c1ncncc1F)[C@](O)(Cn1cncn1)c1ccc(F)cc1F,parasite load remaining,[1],100% (inactive)
same,viability,[1],75.1%
same,fluorescence ratio,[2],1.03 (inactive)
same,inhibition,[3],3.56% (inactive)
same,inhibition,[4],-6.26% (inactive)
same,fluorescence ratio,[5],1.02 (inactive)
same,mean signal,[6],264 (inactive)
same,fold change,[10]; [13],0.997 (inactive)
same,fold change,[10]; [14],2.46
same,cell count,[10]; [15],9140
same,cell count,[10]; [16],9170
same,z-score,[7]; [11],0.391 (inactive)
same,z-score,[7]; [12],-0.0394
same,z-score,[8],0.365 (inactive)
same,log fold change Tl+ flux,F380Y,0.0491 (inactive)
same,log fold change Tl+ flux,F380Y/beta1,-0.0167 (inactive)
same,log fold change Tl+ flux,F380Y/beta2Delta,0.0265 (inactive)
same,log fold change Tl+ flux,F380Y/beta4,0.000651 (inactive)
same,log fold change Tl+ flux,[9],0.106 (active)
same,log fold change Tl+ flux,R275C,-0.0159 (inactive)
same,log fold change Tl+ flux,R275C/beta1,0.036 (inactive)
same,log fold change Tl+ flux,R275C/beta2Delta,0.0278 (inactive)
same,log fold change Tl+ flux,R275C/beta4,-0.0222 (inactive)
same,log fold change Tl+ flux,R275C/Slo1WT/beta2,-0.0193 (inactive)
